# From PubChem BioAssay (NCI)
# Compounds without any hit were thinned out: in the full panel of roughly 79,000, 15% have a hit. Active and inactive are the calls of the source. Cut-off read from the data, not from the text of the source: active = growth inhibition above about 70%; inactive = the rest.
# Test: NCI Yeast Anticancer Drug Screen. Data for the cln2 rad14 strain (AID 165);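 note: 0% = growth equal to vehicle treated cultures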
# Details: S. cerevisiae cln2 rad14 strain, at 50.0 µM, hits give high values
# Method: Growth inhibition of yeast strains with defined genetic alterations is measured as a screen for potential anti-cancer activity. Selected strains with alterations in DNA damage repair or cell cycle control were exposed to compounds and growth inhibition was measured relative to vehicle treated controls. The strain used in this assay is cln2 rad14
row,Structure (SMILES),growth inhibition
1,Brc1cccc(CCOCc2ccccc2)c1,2.05% (inactive)
2,CC(=O)Nc1nc(Cl)c2ncn(C3CCCO3)c2n1 (stereo not given),-33.5% (inactive)
3,CN=NNc1ccccc1,-29.2% (inactive)
4,COc1cc(/C=N/NC(=O)Cc2cccc3ccccc23)ccc1O,-5.3% (inactive)
5,CC(=O)CC(=O)NCCCc1ccccc1,3.5% (inactive)
6,O=[N+]([O-])C(C(Cl)=C(Cl)Cl)=C(N1CCCCC1)N1CCCCC1,-22.1% (inactive)
7,O=c1cc(Cl)ncn1C1OC(CO)C(O)C1O (stereo not given),-14.3% (inactive)
8,Nc1[nH]c(=O)ncc1[N+](=O)[O-],-25.4% (inactive)
9,Cc1ccc(NC(=S)NC(=O)c2ccccc2)cc1,-55.7% (inactive)
10,O=[N+]([O-])c1cccc(NC(c2ccccc2)S(=O)(=O)O)c1 (stereo not given),18.9% (inactive)
11,Cc1ccc(N2CCN(CCC(=O)O)CC2)cc1,-3.85% (inactive)
12,Nc1ccc(C(C(=O)O)c2ccccc2)cc1Cl (stereo not given),-1.55% (inactive)
13,C=CC(=N)N,8.45% (inactive)
14,c1ccc2c3c([nH]c2c1)C1(CCCCC1)c1c([nH]c2ccccc12)C31CCCCC1,9.9% (inactive)
15,CCc1cc(Cl)c(O)c(Cl)c1,-0.15% (inactive)
16,CCN(CC)C(=O)C1C(C=C(C)C)C1(C)C (stereo not given),5.3% (inactive)
17,COc1ccc(/C(=N/NS(=O)(=O)c2ccc([N+](=O)[O-])cc2)C2COC(=O)C2)cc1OC (stereo not given),-13.4% (inactive)
18,CC(C)c1cccc(C(C)C)c1NC(=O)C(=O)C1SC(=S)NC1=O (stereo not given),8.75% (inactive)
19,Cc1ccc(C2OC(=O)C(=O)C2=O)cc1 (stereo not given),-21.6% (inactive)
20,ClC1=C(Cl)C2(Cl)C3C(CC4C3C3(Cl)C(Cl)=C(Cl)C4(Cl)C3(Cl)Cl)C1(Cl)C2(Cl)Cl (stereo not given),-32.1% (inactive)

row,Structure (SMILES),growth inhibition
1,COC(=O)C(/C(=N/NC(N)=O)C(=O)Nc1c(C)cccc1C(C)(C)C)c1nc2ccc(Cl)cc2[nH]c1=O (stereo not given),3.3% (inactive)
2,O=S(=O)(c1ccccc1)c1ccc(O)cc1,-29.8% (inactive)
3,Nc1nc(-c2ccncc2)cc(-c2cc(-c3ccncc3)nc(N)n2)n1,-21.9% (inactive)
4,CC(C)(C)c1ccc(C(=O)NCSCC(NC(=O)CCC(N)C(=O)O)C(=O)NCC(=O)O)cc1 (stereo not given),-7.75% (inactive)
5,COc1ccc(C(=O)c2ccccc2)c(N)c1,-18.9% (inactive)
6,COC(=O)C1(C)CCCC2(C)C3CC4OC4(C(C)C)CC3(O)CCC12 (stereo not given),-8.4% (inactive)
7,NC(=O)/C=C/c1ccc([N+](=O)[O-])cc1,-74% (inactive)
8,CCCC(C)(CC)C(=O)O (stereo not given),-10.3% (inactive)
9,COC(=O)c1c(O)ccc(O)c1C(=O)OC,-16.6% (inactive)
10,Cc1sc2nc3n(c(=O)c2c1C)N=C(c1ccccc1)CS3,11.1% (inactive)
11,CN(C)C=NCc1ccc2c(c1)OCO2,2.7% (inactive)
12,CN(C)CCNC(=O)C(C)(C)Oc1ccc(C(=O)c2ccc(Cl)cc2)cc1Cl,-21.6% (inactive)
13,C=C1CCC2[C@](C)(CCC[C@]2(C)C(=O)O)[C@@H]1CCc1ccoc1 (stereo not given in full),77% (active)
14,CCC(C)CN1C(=O)NC(C)(Cc2ccccc2)C1=O (stereo not given),16.8% (inactive)
15,CCOc1cccc(C=Nc2ccccc2SSc2ccccc2N=Cc2cccc(OCC)c2O)c1O,2.85% (inactive)
16,CC(/C=C/C(=O)c1sc(C(N)=S)nc1C)=C\c1ccccc1,10.8% (inactive)
17,COC(=O)CCBr,-18.2% (inactive)
18,CN(C)CCCn1c(=O)nc2n(-c3ccccc3)c3ccccc3nc-2c1=O,8.75% (inactive)
19,[Cl][Pt+2][Cl].[NH-]C(CO)C([NH-])CO (stereo not given),-15.8% (inactive)
20,COC(=O)c1c([N+](=O)[O-])ncn1C1CC(OC(C)=O)C(COC(C)=O)O1 (stereo not given),-30.8% (inactive)
